Assay outcomes (PubChem)
CatB mixtures: inhibitors of human cathepsin B in compound mixtures; Purified cathepsin B, AMC dipeptide fluorescence; inhibition, %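 (ten-compound pools at 5 µM per compound and 50 µM total)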; P07858; hit rate 0.06% among 62,000; in the data active = inhibition above about 22%, passing the limit was not always enough; inconclusive = no clear call, values can overlap the other calls;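 also: 0% = enzyme without compound and 100% = no enzyme blank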
Her2 expr inh: Her2 kinase expression inhibition; HER2 level % of control, % at 10 µM; hit rate 0.69% among 65,000; P04626; AID 645; SKBR-3 HER2 protein level, AlphaScreen, 18-24 h; active compounds read low;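 active = HER2 level under 5% of the carrier-only control; inconclusive = no clear call, values can overlap the other calls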;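 also: 100% = DMSO carrier and 0% = 500 nM PU-H71 HSP90 inhibitor; lower value means stronger loss of Her2 protein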
CatS block: human cathepsin S inhibition; P25774; recombinant cathepsin S, AMC dipeptide fluorescence, pooled mixtures; inhibition, %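 (tested at 5 µM per compound within 10-compound mixtures)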; hit rate 0.06% among 62,000; AID 501; in the data active = inhibition above about 32%, passing the limit was not always enough; inconclusive = no clear call, values can overlap the other calls;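 also: 0% = enzyme without compound and 100% = blank without enzyme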
Target sequence (P25774 115-331 limits assumed): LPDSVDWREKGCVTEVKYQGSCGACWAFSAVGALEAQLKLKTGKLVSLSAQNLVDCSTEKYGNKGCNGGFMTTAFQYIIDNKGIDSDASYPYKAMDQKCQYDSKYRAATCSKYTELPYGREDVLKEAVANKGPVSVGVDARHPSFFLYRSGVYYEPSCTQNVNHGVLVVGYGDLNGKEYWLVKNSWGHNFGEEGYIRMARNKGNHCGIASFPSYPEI
CatL inh: blocks human cathepsin L protease activity; P07711; hit rate 0.17% among 58,000; AID 460; purified cathepsin L, fluorogenic substrate, fluorescence; inhibition, %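 (tested at 10 µM)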; in the data active = inhibition above about 45%;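 also: 0% = enzyme with no compound and 100% = no enzyme blank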
Target sequence (P07711 114-288 limits assumed): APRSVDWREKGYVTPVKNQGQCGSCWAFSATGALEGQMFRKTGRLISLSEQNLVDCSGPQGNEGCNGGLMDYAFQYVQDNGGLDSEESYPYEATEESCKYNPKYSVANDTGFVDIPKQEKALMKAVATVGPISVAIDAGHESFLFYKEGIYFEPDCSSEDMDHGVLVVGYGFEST
Target sequence (P07711 292-333 limits assumed): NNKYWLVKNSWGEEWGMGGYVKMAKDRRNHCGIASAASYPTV
CatB inh: blocks human cathepsin B protease activity; P07858; purified cathepsin B, fluorogenic substrate, fluorescence; inhibition, %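 (tested at 10 µM)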; hit rate 0.1% among 63,000; AID 453; in the data active = inhibition above about 21%;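 also: 0% = enzyme with no compound and 100% = no enzyme blank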
SKBR3 24h inh: SK-BR-3 proliferation inhibitors | SK-BR-3 viability, CellTiter-Glo ATP luminescence, 24 h; active compounds read low | viability, % at 10 µM | hit rate 0.47% among 41,000;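 active = viability at or below the median of all test compounds minus 3 SD, in both replicates if run twice, cut at about 45% in these data; inconclusive = duplicate replicates that disagree with each other; inactive = viability above that cutoff in every replicate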;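 also: 100% = median untreated cell wells and 0% = median positive control drug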
Starred values were filed as active, the others as inactive; ? = inconclusive; / = not tested or not shown. Rows were chosen to be rich in hits. Some 1.1% of all compounds tested hit in one or more screens of this group.

SMILES	CatB mixtures	Her2 expr inh	CatS block	CatL inh	CatB inh	SKBR3 24h inh
Cc1nnc2sc(-c3cccc(NC(=O)c4ccc(-c5cccc(Cl)c5)o4)c3)nn12	3	85	6	11	-1	80
Cc1cc(C)c2nc(Nc3nc(C)cc(=O)[nH]3)nc(C)c2c1	0	0.2*	2	/	-2	/
COc1ccc(OC)c(C(=O)c2ccc(C(=O)N3CCCCC3)cc2)c1	-1	121	-1	12	4	/
O=C(O)c1cc(S(=O)(=O)Nc2ccc3c(c2)OCCO3)c(Cl)cc1Cl	5	80	16	8	13	/
O=S(=O)(c1ccccc1F)N(Cc1ccco1)Cc1nnc(-c2ccccc2Br)o1	-3	79	-13	47*	-2	/
Cn1c(NCC(O)c2ccccc2)nc2c1c(=O)n(Cc1ccc(Cl)cc1)c(=O)n2C (stereo unspecified)	2	-28*	10	9	-1	95
Cc1cc(-n2c(C)cc(C(=O)CSc3nnnn3-c3ccc(Cl)cc3)c2C)no1	4	-7.5*	10	6	3	/
COCCN(C(=O)C1CC1)c1nnc(-c2cccc(C)c2)s1	0	101	0	-3	5	84
CC(=O)Nc1c(C(=O)C2CC2)oc2ccccc12	34	82	16	5	7	101
CCCCCn1c(CN2CCCCC2CC)nc2c1c(=O)n(C)c(=O)n2C (stereo unspecified)	4	-17*	0	2	0	/
CCn1c2ccccc2c2cc(C3C(C#N)=C(N)Oc4n[nH]c(COC)c43)ccc21 (stereo unspecified)	3	-24*	9	11	7	?
O=C(NCc1cccc(C(F)(F)F)c1)C1CCN(c2ncccn2)CC1	-3	104	0	-5	1	88
OCCN1CCN(CCCN2c3ccccc3Sc3ccc(C(F)(F)F)cc32)CC1	-4	-9.1*	14	13	-3	16*
CCCCCCNC(=O)C(C#N)c1nc2ccccc2nc1N1CCCC1 (stereo unspecified)	-1	105	10	-9	3	72
CCCc1cc(=O)[nH]c(SCC(=O)c2c(N)n(C)c(=O)n(C)c2=O)n1	2	81	-5	/	5	34*
Cc1ccc(C)c(N2CCN(S(=O)(=O)c3c(C)noc3/C=C/N(C)C)CC2)c1	4	61	18	20	0	92
O=C(CSc1ccc2nnc(-c3cccnc3)n2n1)NCc1ccc2c(c1)OCO2	-6	-17*	2	/	-4	/
COc1ccc(C(c2nnnn2Cc2ccccc2)N2CCN(C(=O)c3ccco3)CC2)cc1 (stereo unspecified)	2	119	-11	/	4	61
Cc1cc2nc(NC3=NCN(CCN4CCOCC4)CN3)nc(C)c2cc1C	-11	105	8	3	2	90
COc1ccc(Cl)c(Cn2c(NCCCO)nc3c2c(=O)n(C)c(=O)n3C)c1	1	95	5	57*	1	138
O=C(Nc1ccc2c(c1)OCO2)c1cnn2cccnc12	-1	-21*	8	10	2	97
CN1C(=O)C(C(=O)NC(C)(C)C)C2c3ccccc3OC13CCCCC23 (stereo unspecified)	3	-30*	6	13	2	98
Cc1ccc(C2CC(C(F)F)n3ncc(C(=O)Nc4cnn(Cc5ccccc5C)c4)c3N2)cc1 (stereo unspecified)	7	25	0	-7	-1	32*
Cn1nc(C(=O)Nc2c(-c3ccccc3)nc3sccn23)c2ccccc2c1=O	3	1.1*	12	8	3	/
CCOC(=O)CNC(=O)c1ccccc1Br	-3	63	6	30	2	86
SMILES	CatB mixtures	Her2 expr inh	CatS block	CatL inh	CatB inh	SKBR3 24h inh
COc1ccc2cc(CCNC(=O)c3c(-c4ccccc4Cl)noc3C)c(=O)[nH]c2c1	4	65	-4	7	3	/
Nc1nonc1-c1noc(CCCOc2ccc(Cl)cc2Cl)n1	2	93	-8	-5	1	97
Cc1onc(-c2ccccc2)c1C(=O)Nc1sc2c(c1C#N)CCC2	-3	68	-5	-1	2	44*
CC(NC(=O)CSc1ncccn1)c1ccccc1 (stereo unspecified)	-3	89	-1	-4	-2	94
CC(C(=O)NCC1(c2ccccc2)CCCC1)N1CCCC1 (stereo unspecified)	-4	75	-9	-7	3	72
Brc1cccc(-c2nnc(SCc3ccon3)n2-c2ccccc2)c1	-3	119	-3	-3	0	/
Nc1cc(OC(=O)c2cccs2)nn1S(=O)(=O)c1ccccc1	69*	93	-2	3	76*	86
Cc1ccc(C2NC(=O)c3c(sc4c3CCN(C)C4)N2)s1 (stereo unspecified)	0	96	-3	55*	2	85
COCCCN1C(=O)C(O)=C(C(C)=O)C1c1cccc(F)c1 (stereo unspecified)	-5	-16*	-8	1	-3	77
Cc1cc(C)nc(N2CCCC(C(=O)NCCc3ccccc3F)C2)n1 (stereo unspecified)	-3	114	5	16	-3	43*
COc1ccc(NS(=O)(=O)c2cccc3cccnc23)cc1	3	103	3	-5	3	/
Cc1[nH]nc2c1C(C1CC=CCC1)C(C#N)=C(N)O2 (stereo unspecified)	4	-10*	-3	2	3	83
N#CCOc1nc(N2CCOCC2)nc(N2CCOCC2)n1	8	70	13	4	-1	122
CCOC(=O)N1CCN(S(=O)(=O)c2ccc(Br)s2)CC1	5	92	-28	-3	-3	81
CC(C)(C)NC(=O)CSc1nc(O)cc(=O)n1-c1ccccc1F	7	83	-2	-2	1	98
COc1ccc(NC(=O)c2ccccc2Cl)cc1NC(=O)CN1CCOCC1	-4	119	14	6	2	102
O=S(=O)(NCCCN1CCN(c2ccccc2F)CC1)c1cccc2cccnc12	6	79	16	10	7	/
N#CCCS(=O)(=O)c1nnnn1-c1ccccc1	5	-1.1*	1	7	-5	209
O=C(Oc1oc(-c2ccco2)nc1C=Nc1ccccc1)c1ccoc1	/	99	/	24	15	88
CCCCCCn1c(SCC(=O)OC)nc2c1c(=O)[nH]c(=O)n2C	8	82	3	-5	2	/
Cc1ccc2c(C(=O)CN3CCCCC3CCO)c(C)[nH]c2c1 (stereo unspecified)	30*	168	21	-3	4	98
c1coc(-c2nc3nc4ccccc4nc3n2-c2ccc3c(c2)OCCO3)c1	/	87	/	17	-1	90
Cc1ccc(S(=O)(=O)N2CCN(C(=O)N3CCOCC3)C2C)cc1 (stereo unspecified)	1	-30*	8	6	-6	73
Clc1ccc(OCc2nnc(-c3ccccc3Br)o2)cc1	0	106	-3	19	7	/
COC(=O)c1ccccc1NC(=O)CN1CCN(C23CC4CC(CC(C4)C2)C3)CC1	4	109	10	16	9	41*
